# The list is not random: actives were taken first. Their share in the collection is about 10%.
# JMJD2A Tudor inh: qHTS Assay for Inhibitors of JMJD2A-Tudor Domain | Lysine-specific demethylase 4A (Homo sapiens), O75164 | AlphaScreen JMJD2A-Tudor / H3K4me3 peptide binding | Potency, µM (doses to about 114 µM), without a hit: at the top dose activity change, negative = inhibition, most hits filed as inhibitors | 390,000 compounds, 4.4% hits | AID 504339, 2011; also: potency is read from the fitted curve at half-maximal effect; % is scaled to controls: 0 for no effect and ±100 for the full control effect; nearly all actives have a fitted effect of over 50% in size
# CtBP-E1A inh: qHTS Assay for Inhibitors of the CtBP/E1A Interaction | activity change, % (no concentration beside the values) | AlphaScreen GST-E1A/His-CtBP binding, 1536-well; stronger effect = lower value | 340,000 compounds, 0.49% hits | CtBP / adenovirus E1A interaction (AlphaScreen); in the data active = activity change below about -65%; inconclusive = mostly about -30% to -63%; also: % is scaled to controls: 0 for no effect and ±100 for the full control effect
#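 In 5 uL wells, 23 nL compound meets equimolar GST-E1A and His-CtBP (5X stock 125 nM each) for 2 h, 37 °C. Beads (5X, 50 ug/mL) then 1 h, 37 °C, dark.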
# Six1-Eya2 inh: qHTS Assay for Inhibitors of the Six1/Eya2 Interaction | 360,000 compounds, 0.56% hits | Homeobox protein SIX1 (Homo sapiens) + Protein phosphatase EYA2 (Homo sapiens), … | AlphaScreen GST-Six1/His-Eya2 binding, biochemical; stronger effect = lower value | activity change, % (concentration not given with the values); in the data active = activity change below about -65%; inconclusive = mostly about -30% to -63%; also: % is scaled to controls: 0 for no effect and ±100 for the full control effect
#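 Six1/Eya2 binding was read as AlphaScreen signal after compounds were pinned into GST-Six1 plus His-tagged Eya2 (5X stock 250/500 nM) in pH 8.0 Tris/NaCl/TCEP buffer, beads added, then incubated 1 h, 37 C, dark.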
# HP1b chromo inh: HTS for Inhibitors of HP1-beta Chromodomain Interactions with Methylated Histone Tails | AID 540317, 2011 | 390,000 compounds, 0.56% hits | Chromobox protein homolog 1 (Homo sapiens), P83916 | Potency, µM (top dose mostly 114 µM), inactives show at the top dose activity change, negative = inhibition, actives largely listed as inhibitors | AlphaScreen HP1-beta / biotin-H3K9me3 peptide binding; also: potency is read from the fitted curve at half-maximal effect; nearly all actives have a fitted effect of over 70% in size
# Target sequence (P83916 whole entry, looked up): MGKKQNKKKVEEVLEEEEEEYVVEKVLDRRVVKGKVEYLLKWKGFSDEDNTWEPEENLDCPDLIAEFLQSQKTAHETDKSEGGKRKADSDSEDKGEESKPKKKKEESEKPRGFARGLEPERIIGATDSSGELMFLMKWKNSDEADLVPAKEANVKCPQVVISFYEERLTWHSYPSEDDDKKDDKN
#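 HP1-beta protein (50 nM final) preincubated 30 min at room temperature with biotinylated H3(1-18)K9me3 peptide (50 nM) in PBS pH 7.4, 0.01% Tween-20, then compound added for 30 min. AlphaScreen streptavidin donor/nickel chelate acceptor beads (10 ug/mL final), 30 min dark, luminescence read.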
# BAZ2B inh: qHTS Assay for Inhibitors of BAZ2B | AlphaScreen BAZ2B-H3K14Ac peptide displacement | Potency, µM (top dose mostly 114 µM), for inactives: at the top dose activity change, negative = inhibition, hits mostly inhibitors | 360,000 compounds, 4.4% hits; also: potency is read from the fitted curve at half-maximal effect; % is scaled to controls: 0 for no effect and ±100 for the full control effect; nearly all actives have a fitted effect of over 60% in size
#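 Complex of BAZ2B and biotin-H3K14Ac (50 nM apiece) forms over 30 min at RT, then faces library compounds up to 110 uM for another 30 min; AlphaScreen beads added, 20 min dark incubation, luminescence read.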
# G9a inh: qHTS Assay for Inhibitors of Histone Lysine Methyltransferase G9a; Histone-lysine N-methyltransferase EHMT2 (Homo sapiens), Q96KQ7; G9a H3K9 monomethylation, AlphaScreen, 2 h; Potency, µM (highest dose often 102 µM), without a hit: at the highest dose activity, negative = inhibition, usual class: inhibitors; 350,000 compounds, 8.8% hits; AID 504332, 2011; also: potency is read from the fitted curve at half-maximal effect; % is scaled to controls: 0 for no effect and ±100 for the full control effect; nearly all actives have a fitted effect of over 75% in size
# Target sequence (Q96KQ7 913-1193 limits assumed): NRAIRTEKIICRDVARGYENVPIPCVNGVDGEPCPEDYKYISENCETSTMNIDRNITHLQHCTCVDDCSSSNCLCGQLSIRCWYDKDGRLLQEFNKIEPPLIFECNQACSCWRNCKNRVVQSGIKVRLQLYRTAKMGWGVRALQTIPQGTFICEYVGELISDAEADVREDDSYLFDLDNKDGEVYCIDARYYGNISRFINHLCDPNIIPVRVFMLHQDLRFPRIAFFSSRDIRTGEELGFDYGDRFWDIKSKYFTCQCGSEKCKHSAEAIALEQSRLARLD
#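 AlphaScreen detection with an anti-monomethyl H3K9 antibody quantified product after a 2 h room-temperature reaction containing 500 nM biotinylated H3K9 peptide, 20 µM SAM and 20 nM enzyme, which had been preincubated 15 min with compound.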
# Active calls of the source: *; ? = inconclusive; . = no result given; [ ] = remark or other dose. Unless noted, calls follow the shape of the dose curve; as a rule, active = well fitted inhibition curve with a large enough effect; inconclusive = small, poorly fitted or top-dose-only effect; inactive = no such curve, though single readings can be large or run the other way.
SMILES,JMJD2A Tudor inh,CtBP-E1A inh,Six1-Eya2 inh,HP1b chromo inh,BAZ2B inh,G9a inh
COc1cccc(NC(=O)CN(C)C(=O)Cc2c(C)nc3ccccc3c2C)c1,-14.4%,2.4,-1.6,32.8%,9.4%,27.1%[59 µM]
CCc1ccc(-c2nc(CN3CCCC(C(=O)N4CCN(c5cc(Cl)ccc5C)CC4)C3)c(C)o2)cc1 (stereo not given),?,.,.,-20.0%,10µM*,8.91µM*
O=c1sc(/C=N/Nc2ccccc2)c(Cl)n1Cc1ccccc1,-21.5%,8.6,-5.5,12.0%,?,14.1µM*
O=C1C=CC(=O)N1c1ccc(OC(F)F)cc1,15.8µM*,3.3,-9.6,20µM*,?,1.41µM*
Cc1ccc(C)c(-n2c(Cc3cc(=O)[nH]c(=O)[nH]3)nnc2SC(C)C)c1,-13.8%,0.0,20.9,91.7%,6.6%,50.1µM*
COc1ccc(C(=O)/C=C/Nc2ccc(S(=O)(=O)Nc3cc(OC)nc(OC)n3)cc2)c(OC)c1,-26.4%,-29.7,?,9.7%,-21.6%,25.1µM*
COc1ccc(N2CCN(C(=O)c3ccc(C)cc3)CC2)c([N+](=O)[O-])c1,?,-13.9,-12.4,-31.6%,?,?
O=C(Cn1nc(-c2ccccc2)c2c(c1=O)CCCC2)Nc1ccc(F)c(Cl)c1,-25.2%,.,.,48.3%,15.7%,11.3%[59 µM]
O=c1c(S(=O)(=O)c2ccc(Cl)cc2)cn(Cc2ccc(F)cc2)c2ccc(F)cc12,-11.6%,.,.,29.3%,-18.4%,-9.5%[59 µM]
COc1ccc(NC(=O)c2cccs2)cc1,-3.4%,24.4,23.9,36.0%,-2.4%,-9.9%[59 µM]
COc1ccc(C)c2sc(NC(=O)c3ccc(S(=O)(=O)N(C)C)cc3)nc12,-0.6%,.,.,31.5%[57 µM],6.6%,6.5%[59 µM]
O=C(O)Cn1c(CCS(=O)(=O)c2ccc(Br)cc2)nc2ccccc21,-16.5%,1.0,7.2,-3.4%,-18.4%,44.7µM*
CC(C)OCC(O)CN1CCNCC1 (stereo not given),79.4µM*,-4.9,3.5,18.8%,-4.4%,?
CCc1ccc(NC(=O)c2cnn(-c3c(C)cccc3C)c2C2CCN(C(=O)OC(C)(C)C)CC2)cc1,-17.8%,.,.,18.1%,4.4%[57.1 µM],-7.3%[59 µM]
CCC(=O)NCCCc1nc(-c2ccccc2)no1,-20.4%,.,4.9,31.4%,.,.
Cc1ccc(Cn2c(CN3CCC(C(=O)NCc4cccnc4)CC3)cc3ccccc32)cc1,?,.,.,-16.5%,?,-36.3%[59 µM]
CC(C)(C)c1ccc(C(=O)N2CCOC23CCCCC3)cc1,.,0.0,16.7,.,.,.
COc1ccc(-c2nnc(SCC(=O)Nc3cccc(Cl)c3C)nc2-c2ccc(OC)cc2)cc1,?,.,.,-5.9%,-25.8%,-29.4%[59 µM]
CC1CCCCN1CCNC(=O)CN1C(=O)CSc2ccc(S(=O)(=O)N3CCCCC3)cc21 (stereo not given),-9.2%,-0.1,-0.7,57.4%,-35.4%,19.2%
COc1c(-c2ccc(O)c(O)c2)oc2cc(O)cc(O)c2c1=O,?,-21.8,-25.1,2.2%,35.5µM*,-21.7%[12.7 µM]
COc1ccc(-c2ncc3ccccn23)cc1,-30.2%,6.2,-21.4,14.0%,-15.8%,-40.9%
COc1cc2c(C#N)c(N3CCN(C)CC3)nc(N)c2c(N)n1,.,.,.,.,4.2%,50.1µM*
CC(C)(C)C1CCC(C(=O)Nc2ccc(N3CCOCC3)cc2N2CCOCC2)CC1 (stereo not given),?,.,-4.2,?,?,?
CCc1cc(CNC(=O)CC2C(=O)NCCN2Cc2c(F)cccc2Cl)on1 (stereo not given),-8.9%,1.4,10.9,-4.1%,-18.6%,10.8%
O=C(NC(=S)Nc1cc(Cl)ccc1N1CCOCC1)c1ccc(-c2cccc(Cl)c2)o1,-16.0%,4.1,-0.6,6.6%,5.7%,13.0%[59 µM]
SMILES,JMJD2A Tudor inh,CtBP-E1A inh,Six1-Eya2 inh,HP1b chromo inh,BAZ2B inh,G9a inh
O=c1c2cn[nH]c2[nH]c(=S)n1-c1cccc(Cl)c1,-25.2%,11.3,0.0,35.0%,-19.7%,31.6µM*
COc1ccc(OCc2cn(CC(=O)c3ccc(O)cc3)nn2)cc1,-32.4%,-2.7,1.0,8.0%,.,.
NNC(=O)c1nnsc1-c1csnn1,79.4µM*,17.2,-7.6,22.5%,.,.
CCOc1ccc(N2CC(C(=O)OCC(=O)c3ccc(OC)cc3)CC2=O)cc1 (stereo not given),56.2µM*,21.1,6.9,7.1%,-12.4%,-10.4%
O=C(O)c1ccc(/C=N/NC(=O)c2ccc(CN3c4cccc5cccc(c45)S3(=O)=O)cc2)cc1,?,-9.5,-1.0,-6.2%,50.1µM*,-3.9%[59 µM]
Cc1ccc(NC(=O)COC(=O)/C=C/c2cccs2)cc1,14.5%[57.1 µM],0.3,7.4,38.2%,-3.9%,3.8%[59 µM]
O=C(NCC(c1ccco1)S(=O)(=O)c1cccs1)c1ccc(Cl)cc1 (stereo not given),-14.6%,.,.,27.9%,-8.3%,-26.4%[59 µM]
CC(C)OC(=O)c1ccc(Cn2nnc3sc4c(c3c2=O)CCCC4)cc1,21.3%,.,.,46.2%,17.1%,28.2%[59 µM]
COc1ccc(NC(=O)CSc2ccc(-c3cccs3)nn2)cc1,-20.1%,.,.,4.6%,-16.5%,10µM*
CC(=O)N1CCN(C(=S)c2ccc(-c3ccc(Cl)cc3)o2)CC1,?,5.8,-18.2,-68.4%,-6.1%,3.98µM*
COCc1cc(=O)[nH]c(/N=C(\N)Nc2cccc(Cl)c2)n1,-6.0%[11.4 µM],.,-2.2,29.3%,-27.7%,17.8µM*
COc1ccc(N2CCN(S(=O)(=O)c3ccc(CC(C)C)cc3)CC2)cc1,-17.4%,.,.,19.0%,-2.8%,-34.5%[59 µM]
CCCCN(CC)C(=O)C1CCCN(c2ncnc3c2nc2n3CCCCC2)C1 (stereo not given),-12.9%,.,.,9.6%,2.1%,4.7%[59 µM]
CCOC(=O)Cn1cnc2c(nnn2-c2ccc(F)cc2)c1=O,-14.6%,2.0,0.6,32.3%,54.2%,.
Cc1ccc(NC(=O)c2ccccc2)cc1,-26.6%,1.2,2.0,4.3%,-5.9%,11.8%[12.7 µM]
CCOC(=O)c1sc2nc3c(SCCC(=O)O)cc(C(=O)c4cc(OC)ccc4O)cn3c(=O)c2c1C,14.1µM*,.,?,-12.4%,35.5µM*,11.2µM*

# Bioassay records: PubChem, National Center for Advancing Translational Sciences (NCATS)
